The panel holds about 79,000 compounds, 15% with a hit somewhere; the sample as a whole holds those more often. Cut-off read from the data, not from the text of the source: active = growth inhibition above about 70%; inactive = the rest.
Assays:
[1] = NCI Yeast Anticancer Drug Screen. Data for the rad50 strain (AID 155);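 note: 0% = growth of vehicle-only cultures of the same strain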; conditions: S. cerevisiae rad50 strain growth inhibition; at 50.0 µM; stronger effect = higher value
Summary of the method: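 Growth of the mutant yeast was measured after compound exposure and referenced to vehicle-treated cultures.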

[2] = NCI Yeast Anticancer Drug Screen. Data for the mec2-1 strain (AID 157); conditions: S. cerevisiae mec2-1 strain, at 50.0 µM, stronger effect = higher value
Summary of the method: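 Cells of the genetically defined mec2-1 yeast strain are incubated with test compound. Inhibition of growth is calculated against vehicle-treated controls.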

[3] = NCI Yeast Anticancer Drug Screen. Data for the sgs1 mgt1 strain (AID 161);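 note: 0% = growth of cultures given vehicle only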; conditions: S. cerevisiae sgs1 mgt1 strain, at 50.0 µM, stronger effect = higher value
Summary of the method: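 Test agents were incubated with a DNA-repair-mutant yeast strain. Growth was then read and compared against vehicle-treated controls.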

[4] = NCI Yeast Anticancer Drug Screen. Data for the cln2 rad14 strain (AID 165);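 note: 0% = growth equal to vehicle treated cultures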; conditions: S. cerevisiae cln2 rad14 strain, at 50.0 µM, stronger effect = higher value
Summary of the method: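 The screen exposed genetically defined yeast (cln2 rad14) to test compounds and scored growth inhibition relative to vehicle-treated controls.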

[5] = NCI Yeast Anticancer Drug Screen. Data for the bub3 strain (AID 167); conditions: S. cerevisiae bub3 mutant strain, at 50.0 µM, stronger effect = higher value
Summary of the method: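 Whole-cell yeast assay. The mutant strain was incubated with compounds, and growth inhibition was determined by comparison with vehicle-treated cells.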

[6] = NCI Yeast Anticancer Drug Screen. Data for the mlh1 rad18 strain (AID 175); conditions: S. cerevisiae mlh1 rad18 strain growth inhibition; at 50.0 µM; stronger effect = higher value
Summary of the method: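 Compound-treated yeast growth, normalised to vehicle controls. Strain bears defined DNA repair mutations.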

Measured: growth inhibition

CC(=O)Cc1ccc(C)cc1
inactive: [1] -40.4% | [2] -41.8% | [3] -29.5% | [4] 7.3% | [5] -44.5% | [6] -20.3%

O=C(O)CP(=S)(S)c1ccccc1 (stereo not drawn)
inactive: [1] -28.5% | [2] -32.9% | [3] -26.4% | [4] 2.4% | [5] -27.8% | [6] -39.5%

O=S(=O)(Nc1ccc(-c2ccccc2)cc1)c1ccc([As](=O)(O)O)cc1
inactive: [1] 38.6% | [2] 24.7% | [3] 54.2% | [4] -1.65% | [5] 18.9% | [6] 40%

SCCS
inactive: [1] -20.1% | [2] -5.2% | [3] -14.6% | [4] -5.6% | [5] -27.7% | [6] -25.7%

S=C(Nc1ccccc1)N1CC1
inactive: [1] -7.85% | [2] -22.3% | [3] -19.9% | [4] -11.9% | [5] -6.15% | [6] -17.4%

CN(C)P(=O)(CC(O)c1ccccc1)N(C)C (stereo not drawn)
inactive: [1] 18.6% | [2] -2.05% | [3] -14.5% | [4] -8.05% | [5] 8.5% | [6] 10.9%

Cc1ccc2c3c(c(=O)oc2c1)[C@H](C)C[C@@](C)(CO)O3
inactive: [1] -8.35% | [2] 1.9% | [3] 9.8% | [4] -5.4% | [5] 3.7% | [6] -7.35%

CNP1(N(C)C)=NP(NC)(N(C)C)=NP(NC)(N(C)C)=N1 (stereo not drawn)
inactive: [1] -13.9% | [2] 12.9% | [3] -10.6% | [4] -6.85% | [5] 6.6% | [6] 10.4%

CC1CN1P(=O)(N1CCCC1)N1CC1C (stereo not drawn)
inactive: [1] 5.25% | [2] 15.1% | [3] -20.3% | [4] 6.5% | [5] -1.5% | [6] 13.4%

COc1ccc(N2C(=O)C3C4c5ccccc5C(C3C2=O)[n+]2ccccc24)cc1 (stereo not drawn)
inactive: [1] 27.2% | [2] -14.1% | [3] 9.7% | [4] -49.5% | [5] -0.45% | [6] 10.6%

COP(=O)(Cc1ccc(/C=C/C#N)o1)OC
inactive: [1] -12.2% | [2] -3.1% | [3] -38.8% | [4] -22.1% | [5] 18.2% | [6] -10.2%

O=C1CN=C(c2ccccc2)c2ccncc2N1
inactive: [1] 4.15% | [2] 4.5% | [3] 12.6% | [4] 19.1% | [5] 5.35% | [6] 28.6%

NCC(=O)c1ccc(O)c(O)c1
inactive: [1] -8.85% | [2] -7.05% | [3] -4.35% | [4] 2.8% | [5] 16.4% | [6] -8.55%

CC[N+]1(CC)CC[N+](CC)(CC)CC1 (tested in a mixture with another compound)
inactive: [1] 6.1% | [2] -28.8% | [3] 4.85% | [4] 0.45% | [5] -0.95% | [6] 29.1%

COc1cc(N=Nc2ccc([N+](=O)[O-])cc2)ccc1N(CCCl)CCCl
inactive: [1] -8.55% | [2] -13.2% | [3] -16.9% | [4] 11.2% | [5] -10.6% | [6] 12.8%

O=C1NCN(c2ccccc2)C12CCN(Cc1ccccc1)CC2
inactive: [1] -4.6% | [2] -23.7% | [3] 14.6% | [4] 12.3% | [5] 3.1% | [6] 5.5%

C[N+]1(C)C2CCC1CC(O)C2 (stereo not drawn)
inactive: [1] 5.45% | [2] -9.85% | [3] 3.55% | [4] 23.1% | [5] -6.35% | [6] 3.6%

CCC(OC(=O)C1C(C=C(C)C)C1(C)C)c1cc2c(cc1Cl)OCO2 (stereo not drawn)
inactive: [1] -8.05% | [2] -19.1% | [3] -7.3% | [4] -13.3% | [5] -10.7% | [6] -20.8%

CCN(CC)CCN(CC)CC.CCN(CC)CCN(CC)CC.[Cu+2].[Cu+2].[O-][Cl+3]([O-])([O-])[O-].[OH3+].[OH3+]
inactive: [1] -2.85% | [2] 1.85% | [3] -0.35% | [4] 16.1% | [5] 12.6% | [6] 15.7%

COc1cc(C2c3cc4c(cc3OC(O)C2C)OCO4)cc(OC)c1O (stereo not drawn)
inactive: [1] -13.2% | [2] -49.9% | [3] -23.9% | [4] 8.25% | [5] -2.9% | [6] -5.75%

C#CCOC(N)=O
inactive: [1] 1.05% | [2] -15.1% | [3] -7.65% | [4] -18.6% | [5] -14.8% | [6] -17.6%

CCCCCCCCCCC(C(=O)c1ccccc1)N1CCOCC1 (stereo not drawn)
inactive: [1] -14.7% | [2] -2.95% | [3] 10.9% | [4] -8.3% | [5] 3.85% | [6] -8.4%

NC(Cc1ccc2c(c1)OCO2)c1ccccc1 (stereo not drawn)
inactive: [1] -0.1% | [2] 9.05% | [3] 3.25% | [4] -27.3% | [5] 0.45% | [6] 4.45%

CCCCCC(C)C1C(=O)NC(=O)NC1=O (stereo not drawn)
inactive: [1] 6.4% | [2] 12.9% | [3] 2.65% | [4] 5.7% | [5] 7.8% | [6] -6%

CC(=O)OC1CCC2(C)C(CCC3C2CCC2(C)C(c4ccc(=O)oc4)C(OC(C)=O)CC32O)C1 (stereo not drawn)
inactive: [1] 45.5% | [2] 0.05% | [3] 21.3% | [4] 4.5% | [5] -4.45% | [6] -0.5%

CC1(C(=O)O)OC1c1ccccc1 (stereo not drawn)
inactive: [1] 4.2% | [2] 1.2% | [3] 6.85% | [4] -11.7% | [5] 10.2% | [6] -7.7%

CCCC(=O)[O-].CCCC(=O)[O-].N.N.N.N.[Co+3].[O-][Cl+3]([O-])([O-])[O-]
inactive: [1] -5.15% | [2] -0.75% | [3] -48% | [4] 12.3% | [5] -5.1% | [6] -12.6%

COc1cc(C2c3cc4c(cc3C(O)[C@H]3COC(=O)[C@@H]23)OCO4)cc(OC)c1O (stereo partly drawn)
inactive: [1] -36.4% | [2] -28.7% | [3] -28.8% | [4] 16.6% | [5] 6.55% | [6] -7.9%

COc1ccc(CCN)cc1OC
inactive: [1] 37.5% | [2] 9.9% | [3] 23% | [4] -82% | [5] -5.05% | [6] -24.2%

COC(=O)C1=COC(C)[C@H]2CN3CCc4c([nH]c5cc(OC)ccc45)C3CC12 (stereo partly drawn)
inactive: [1] -0.6% | [2] -9.95% | [3] -7.65% | [4] 0.9% | [5] -12.8% | [6] -9.1%

ClC1OC(Cl)(Cl)C(Cl)(Cl)OC1(Cl)Cl (stereo not drawn)
inactive: [1] 7.7% | [2] 3.75% | [3] 35% | [4] -4.25% | [5] 18.8% | [6] 45.9%

c1ccc(C[N+]23CN4CN(CN(C4)C2)C3)cc1
inactive: [1] 9.5% | [2] -20% | [3] -7.6% | [4] 8.65% | [5] -18.2% | [6] -6.5%

CCOP(=S)(OCC)Oc1cnn(C)c(=S)c1Cl
inactive: [1] 12.8% | [2] -18.6% | [3] -0.85% | [4] 10.3% | [5] -4.85% | [6] 8.05%

COP(=O)(OC)C(C)(C)NC(=O)NC(F)(F)F
inactive: [1] -1.9% | [2] -14.9% | [3] -24.6% | [4] 28.9% | [5] 11.1% | [6] -4.25%

CN(C)C1OCCO1
inactive: [1] -8.45% | [2] -36.1% | [3] -11% | [4] 1.4% | [5] -7.05% | [6] -3.35%

O=c1cc(CCl)occ1O
inactive: [1] 7.35% | [2] 19.5% | [3] 20.6% | [4] -5.75% | [5] 16.1% | [6] 15.1%

c1cc[c]([Hg][S]c2nc3ccccc3s2)cc1
inactive: [1] -22.4% | [2] -7.1% | [3] -6.05% | [4] -37.3% | [5] -5.15% | [6] -5.1%

S=P(C1CCCCC1)(C1CCCCC1)C(c1cccnc1)N1CCCC1 (stereo not drawn)
inactive: [1] -6.85% | [2] -9.1% | [3] -6.3% | [4] -5.85% | [5] 20.6% | [6] 14.1%

Reference: PubChem BioAssay (NCI)
